Source: PubChem BioAssay (Tox21)
Values joined by “and” are separate entries in the source; they are usually repeats but may differ in a detail not shown here. Identical values can stand only once. Inconclusive results are not listed. Entries that show only a call come without a potency. Where a structure was tested more than once in an assay, its records may differ in their call. Active and inactive are the calls of the source. The call rests on the fitted dose curve.

Assay: Nuclear factor erythroid 2-related factor 2/antioxidant responsive element (Nrf2/ARE) small molecule agonists: luciferase reporter gene qHTS assay in human keratinocytes (AID 1919969); further: nearly all actives have a fitted effect of over 35% in size
Potency means the concentration at half of the fitted maximal effect.

| SMILES | Potency |
| --- | --- |
| C#C[C@]1(O)CC[C@H]2[C@@H]3CCC4=CC(=O)CC[C@@H]4[C@H]3CC[C@@]21CC | inactive |
| Cc1cccc(C)c1 | inactive |
| NC(=O)/N=N/C(N)=O | inactive |
| Oc1ccc(O)cc1 | 60.8 µM (active) and 61.1 µM (active) and 21.1 µM (active) |
| CN(C)Cc1cc(CN(C)C)c(O)c(CN(C)C)c1 | inactive |
| CC(C)NCC(O)c1ccc(O)c(O)c1 (stereo not drawn) | inactive |
| NC(=O)c1cccnc1 | inactive |
| CCCCC(CC)C(=O)O (stereo not drawn) | inactive |
| CC1=CC[C@H]2C[C@@H]1C2(C)C | inactive |
| CCOc1ccc(NC(=O)CC(C)O)cc1 (stereo not drawn) | inactive |
| C=C[C@@]1(C)CC(=O)[C@]2(O)[C@@]3(C)[C@@H](O)CCC(C)(C)[C@@H]3[C@H](O)[C@H](OC(C)=O)[C@@]2(C)O1 | inactive |
| Cc1cccc2ccccc12 | inactive |
| Cc1ccc(N)c([N+](=O)[O-])c1 | inactive |
| CC(=O)OCC(COC(C)=O)OC(C)=O | inactive |
| C=C(C)C(=O)OCC(C)O (stereo not drawn) | inactive |
| COc1ccc(C(=O)c2ccccc2)c(O)c1 | inactive and 54.5 µM (active) |
| COc1cc([C@H]2Oc3cc([C@H]4Oc5cc(O)cc(O)c5C(=O)[C@@H]4O)ccc3O[C@@H]2CO)ccc1O | inactive |

| SMILES | Potency |
| --- | --- |
| CC(C)[C@@H]1CC[C@@H](C)C[C@H]1O | inactive |
| C=C(C)C(=O)OCCCCCC | inactive |
| CC(=O)Nc1ccc(C(=O)CCl)cc1 | 54.8 µM (active) and 9.69 µM (active) |
| Clc1ccc(Sc2cc(Cl)c(Cl)cc2Cl)cc1 | inactive |
| CCCCCCCCCCCCCC[N+](C)(C)C | inactive |
| C[C@]12C[C@H](O)[C@H]3[C@@H](CCC4=CC(=O)CC[C@@]43C)[C@@H]1CC[C@@H]2C(=O)CO | inactive |
| CCCCCCC(C)(C)S | inactive |
| c1cnc2c(c1)ccc1cccnc12 | 9.69 µM (active) |
| CC1(C)O[C@@H]2C[C@H]3[C@@H]4CCC5=CC(=O)C=C[C@]5(C)[C@@]4(F)[C@@H](O)C[C@]3(C)[C@]2(C(=O)CO)O1 | inactive |
| Brc1ccc(Br)c(Br)c1 | inactive |
| Oc1c(Cl)cc(Cl)cc1Sc1cc(Cl)cc(Cl)c1O | 6.13 µM (active) and inactive |
| CNC(=S)N(C)C | inactive |
| CCCNC(=O)NS(=O)(=O)c1ccc(Cl)cc1 | inactive |
| O=C1O[C@H](CO)[C@@H](O)[C@H](O)[C@H]1O | inactive |
| CCN=c1cc2oc3cc(NCC)c(C)cc3c(-c3ccccc3C(=O)OCC)c-2cc1C | inactive and 27.3 µM (active) |
| CN(C)C | inactive |
